Source: PubChem BioAssay (Tox21)
Records with an inconclusive call do not appear. Where a call stands in place of a potency, no number is given. Active and inactive are the calls of the source. Calls follow the shape of the dose curve; as a rule, active = well fitted cell-killing curve with a large enough effect in the repeat runs; inconclusive = weak or mixed curves, or effect the other way; inactive = flat fitted curve, though single readings scatter.

Test: qHTS RealTime-Glo MT Cell Viability Assay in HepG2 cells - 0 hour (AID 1224889); also: nearly all actives have a fitted effect of over 50% in size
Settings: RealTime-Glo luminescence; series mostly up to 76.8 µM
How it was run: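 Luminescence read-out: viable HepG2 cells reduce a prosubstrate to a NanoLuc substrate, giving a signal proportional to live cell number. Reads taken at 0, 8, 16, 24, 32 and 40 h of compound exposure at 37 C.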
For `C=CC(=O)O`, the Potency was “inactive”.
For `COc1cc(NC(C)CCCN)c2ncccc2c1` (configuration not stated), the Potency was “inactive”.
For `O=C(O)/C=C/c1ccc(O)c(O)c1`, the Potency was “inactive”.
In the case of `COc1cc(NS(=O)(=O)c2ccc(N)cc2)nc(C)n1`, the Potency is reported as “inactive”.
For `CC(=O)NCCO`, the Potency was “inactive”.
In the case of `CCCCCc1ccco1`, the Potency is reported as “inactive”.
With `Nc1nc(-c2ccc([N+](=O)[O-])cc2)cs1` the Potency was “inactive”.
In the case of `O=C(C(=O)c1ccco1)c1ccco1`, the Potency is reported as “inactive”.
For `O=C(Oc1ccccc1)c1ccc2ccccc2c1O`, the Potency was “inactive”.
In the case of `CC(C(=O)O)c1ccc(C(=O)c2cccs2)cc1` (configuration not stated), the Potency is reported as “inactive”.
In the case of `O=C(CCS)OCC(COC(=O)CCS)(COC(=O)CCS)COC(=O)CCS`, the Potency is reported as “inactive”.
With `CCCCCCC(CO)CCCC` (configuration not stated) the Potency was “inactive”.
